About 2,000 (36%) of roughly 5,500 compounds were called active. Another 18% or so got no clear call; they are omitted. Cut-off read from the data, not from the text of the source: active = normalized growth mostly below about 0.91 (no sharp cut-off); inconclusive = no clear call, values can overlap the other calls; inactive = mostly above about 0.92. The list shows a part of the results.
Assay: chemical genetic growth profiling, strain panel (AID 1159580);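 note: tested at 20 µM; growth read once vehicle control cultures reached saturation at 30 °C; 1 = growth at the plate median or of vehicle wells; lower values mean less growth of the strain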
Conditions: S. cerevisiae deletion strains, growth OD

Measured: normalized growth

Cc1cccc(C#Cc2ccccc2)n1
inactive: locus YAL040C, strain CLN3, hits give low values 0.997 | locus YCL061C, strain MRC1 (second series), hits give low values 0.968 | locus YDR363W, strain ESC2, hits give low values 1.05 | locus YER002W, strain NOP16, hits give low values 0.986 | locus YGR078C, strain PAC10, hits give low values 0.978 | locus YMR263W, strain SAP30, hits give low values 0.993 | locus YMR307W, strain GAS1, hits give low values 0.919 | locus YNL128W, strain TEP1, hits give low values 0.992 | locus YNL175C, strain NOP13, hits give low values 0.977 | locus YNL197C, strain WHI3, hits give low values 1 | locus YNL224C, strain SQS1, hits give low values 1 | locus YNL322C, strain KRE1, hits give low values 0.976 | locus YOR083W, strain WHI5 (second series), hits give low values 0.918

CC(C)(CO)C(O)C(=O)NCCCO (stereo not drawn)
inactive: locus YAL021C, strain ccr4, hits give low values 1 | locus YAL026C, strain drs2, hits give low values 1.02 | locus YAL030W, strain snc1, hits give low values 1.02 | locus YBL061C, strain skt5, hits give low values 1.02 | locus YBR009C, strain hhf1, hits give low values 1.03 | locus YBR023C, strain chs3, hits give low values 1.03 | locus YBR171W, strain sec66, hits give low values 1.03 | locus YBR231C, strain swc5, hits give low values 1.02 | locus YBR279W, strain paf1, hits give low values 1.01 | locus YCL011C, strain gbp2, hits give low values 1.02 | locus YCL016C, strain dcc1, hits give low values 1.02 | locus YCL061C, strain MRC1, hits give low values 1.01 | locus YCL069W, strain vba3, hits give low values 1.01 | locus YCR088W, strain abp1, hits give low values 1.01 | locus YDL005C, strain med2, hits give low values 1.01 | locus YDL040C, strain nat1, hits give low values 1.01 | locus YDR001C, strain nth1, hits give low values 1.02 | locus YDR069C, strain doa4, hits give low values 1.02 | locus YDR137W, strain rgp1, hits give low values 1.03 | locus YDR159W, strain sac3, hits give low values 1.03 | locus YDR195W, strain ref2 1.01 | locus YDR297W, strain sur2, hits give low values 1.01 | locus YDR334W, strain swr1, hits give low values 1.01 | locus YDR335W, strain msn5, hits give low values 1.01 | locus YDR392W, strain spt3, hits give low values 1.02 | locus YEL003W, strain gim4, hits give low values 1.02 | locus YEL037C, strain rad23, hits give low values 1.01 | locus YEL061C, strain CIN8 (second series), hits give low values 1.02 | locus YER015W, strain faa2, hits give low values 1.01 | locus YER016W, strain bim1, hits give low values 1.02 | locus YER111C, strain swi4, hits give low values 1.01 | locus YER155C, strain BEM2 (second series), hits give low values 1.04 | locus YFR010W, strain ubp6, hits give low values 1.01 | locus YGL167C, strain pmr1, hits give low values 1.03 | locus YGL173C, strain kem1, hits give low values 1.02 | locus YGL227W, strain vid30, hits give low values 1.02 | locus YGL240W, strain doc1, hits give low values 1.02 | locus YGL253W, strain hxk2, hits give low values 1.02 | locus YHR013C, strain ard1, hits give low values 1.03 | locus YHR027C, strain rpn1, hits give low values 1.02 | locus YHR030C, strain SLT2, hits give low values 1.02 | locus YHR079C, strain IRE1, hits give low values 1.01 | locus YHR142W, strain chs7, hits give low values 1.01 | locus YJL092W, strain hpr5, hits give low values 1.01 | locus YJL095W, strain BCK1 (second series), hits give low values 1.01 | locus YJL095W, strain BCK1, hits give low values 0.995 | locus YJL115W, strain asf1, hits give low values 1.02 | locus YJL129C, strain trk1, hits give low values 1.02 | locus YJL154C, strain vps35, hits give low values 1.01 | locus YJL164C, strain tpk1, hits give low values 1.02 | locus YJL166W, strain qcr8, hits give low values 1.02 | locus YJL187C, strain SWE1, hits give low values 1.01 | locus YJR066W, strain TOR1, hits give low values 0.964 | locus YKL160W, strain elf1, hits give low values 1.01 | locus YKR026C, strain gcn3, hits give low values 0.994 | locus YKR091W, strain srl3, hits give low values 1.01 | locus YLL001W, strain dnm1, hits give low values 1.02 | locus YLL026W, hits give low values 1.02 | locus YLL041C, strain sdh2, hits give low values 1.02 | locus YLR027C, strain aat2, hits give low values 1.02 | locus YLR113W, strain HOG1, hits give low values 0.985 | locus YLR221C, strain rsa3, hits give low values 1.01 | locus YLR258W, strain gsy2, hits give low values 1.02 | locus YLR262C, strain YPT6 (second series), hits give low values 1.02 | locus YLR320W, strain mms22, hits give low values 1.02 | locus YLR342W, strain FKS1, hits give low values 1.01 | locus YLR357W, strain rsc2, hits give low values 1.04 | locus YLR370C, strain arc18, hits give low values 1.02 | locus YLR384C, strain iki3, hits give low values 1.02 | locus YML120C, strain ndi1, hits give low values 1.01 | locus YMR058W, strain fet3, hits give low values 1.01 | locus YMR125W, strain sto1, hits give low values 1.03 | locus YMR129W, hits give low values 1.01 | locus YMR205C, strain PFK2, hits give low values 1.03 | locus YMR231W, strain pep5, hits give low values 1.01 | locus YNL071W, strain lat1, hits give low values 1.02 | locus YNL183C, strain NPR1, hits give low values 0.954 | locus YNL209W, strain ssb2, hits give low values 1.01 | locus YNL248C, strain rpa49, hits give low values 0.992 | locus YNL322C, strain KRE1 (second series), hits give low values 1.01 | locus YNR049C, strain mso1, hits give low values 1.01 | locus YOR001W, strain rrp6, hits give low values 1 | locus YOR070C, strain gyp1, hits give low values 1.01 | locus YOR080W, strain dia2, hits give low values 1.02 | locus YOR083W, strain WHI5, hits give low values 1 | locus YOR106W, strain vam3, hits give low values 1 | locus YOR231W, strain MKK1, hits give low values 1.01 | locus YOR265W, strain rbl2, hits give low values 1.01 | locus YOR270C, strain vph1, hits give low values 1.03 | locus YOR290C, strain snf2, hits give low values 1.03 | locus YPL051W, strain arl3, hits give low values 1.03 | locus YPL078C, strain atp4, hits give low values 1.01 | locus YPL106C, strain sse1, hits give low values 1 | locus YPL240C, strain hsp82, hits give low values 1.01 | locus YPL256C, strain CLN2, hits give low values 0.994
